Screening data deposited in PubChem by The Scripps Research Institute Molecular Screening Center.
S1P2 antag: antagonists of human S1P2 receptor. O95136. cell-based S1P2 antagonist assay, inhibition at 5 uM. inhibition, % at 5 µM. 97,000 tested, 0.21% active. AID 736; in the data active = inhibition above about 45%;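 note: CRE beta-lactamase reporter cells expressing human S1P2 stimulated with S1P; 0% = agonist at EC80 alone and 100% = agonist plus reference antagonist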
S1P2 ag: agonists of human S1P2 receptor; O95136; S1P2-expressing cell line, agonist reporter read-out; activation, % at 4.5 µM; 97,000 tested, 0.46% active; AID 729; in the data active = activation above about 16%;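 note: 0% = vehicle low control and 100% = maximal reference agonist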
GALR2 blocker: blocks the human galanin receptor 2; O43603; GALR2-expressing cells, antagonist mode; inhibition, % at 4 µM; 140,000 tested, 0.39% active; AID 828; in the data active = inhibition above about 27%;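 note: cells stimulated with galanin 1-16 at roughly its EC80; 0% = agonist challenge control and 100% = basal control without agonist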
Target sequence (O43603 whole entry, looked up): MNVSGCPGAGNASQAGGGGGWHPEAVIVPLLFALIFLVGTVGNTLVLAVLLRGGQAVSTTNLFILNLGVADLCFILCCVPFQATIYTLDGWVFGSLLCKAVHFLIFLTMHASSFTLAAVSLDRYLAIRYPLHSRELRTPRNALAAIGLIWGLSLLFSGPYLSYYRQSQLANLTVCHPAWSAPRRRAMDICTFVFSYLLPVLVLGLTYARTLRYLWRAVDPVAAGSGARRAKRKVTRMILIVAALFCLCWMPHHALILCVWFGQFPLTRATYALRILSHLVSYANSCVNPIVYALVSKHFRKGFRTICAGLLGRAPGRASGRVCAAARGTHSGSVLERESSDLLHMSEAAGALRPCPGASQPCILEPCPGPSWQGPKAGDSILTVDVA
GALR2 ag: agonists of human galanin receptor 2 (GALR2); activation, % (no concentration beside the values); 140,000 tested, 0.48% active; O43603; GALR2-expressing cells, agonist activation read-out; AID 803; in the data active = activation above about 5%, passing the limit was not always enough;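 note: 0% = vehicle buffer wells and 100% = reference agonist at full effect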
GALR2 ag confirm: confirmation of human galanin receptor 2 (GALR2) agonists. GALR2-expressing cells, agonist activation. shares compounds with GALR2 ag. AID 864. activation, % at 5.6 µM. 460 tested, 10% active; in the data active = activation above about 8.4%;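 note: 0% = buffer-only vehicle wells and 100% = full reference agonist response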
BLA act counter: activates beta-lactamase reporter in GALR2 agonist counterscreen. shares compounds with GALR2 ag. CHO NFAT-bla reporter, beta-lactamase FRET activation. activation, % at 5.6 µM. 460 tested, 10% active;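 active = activation above the screen-wide mean activation plus 3 SD, cut at about 8% in these data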;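 note: 0% = DMSO with PBS wells and 100% = thapsigargin positive control wells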
Starred values were filed as active, the others as inactive. Compounds with a hit are over-represented: about 1.1% of the library has one in this group of screens.

CC1=CC(C)(C)N(C(=O)CSc2nnc(N)s2)c2cc(C)c(C)cc21 was read as S1P2 antag -14.2, S1P2 ag 0.4, GALR2 blocker -9.6, GALR2 ag 42.7*, GALR2 ag confirm -0.5 and BLA act counter -0.6.
For c1ccc(-c2cn3c4c(sc3n2)CCCC4)cc1 the results were GALR2 blocker 2.1 and GALR2 ag -0.2.
`CC1CN(C2CCN(S(=O)(=O)Cc3ccccc3)CC2)CC(C)O1` (stereo unspecified) gave S1P2 antag 18.4, S1P2 ag -0.6, GALR2 blocker -8.6, GALR2 ag 9.5, GALR2 ag confirm -0.7 and BLA act counter -1.8.
Screening O=C(Nc1ccc2c(c1)OCO2)OCc1ccccc1 returned S1P2 antag 6.0, S1P2 ag -6.1, GALR2 blocker -1.2, GALR2 ag 11.6*, GALR2 ag confirm -0.6 and BLA act counter -1.0.
Screening CCOC(=O)CS(=O)(=O)c1nc(-c2ccc(F)cc2)cc(C(F)(F)F)n1 returned GALR2 blocker 50.7*, GALR2 ag 9.3*, GALR2 ag confirm 3.4 and BLA act counter -8.9.
Screening COc1cc2c(C)nc3onc(-c4ccccc4)c3c2cc1OC returned S1P2 antag -14.0, S1P2 ag 0.0, GALR2 blocker 6.8 and GALR2 ag -1.5.
`Cc1cccc2c1-c1sc(C(=O)Nc3nccs3)cc1CO2` gave S1P2 antag -12.1, S1P2 ag 23.6*, GALR2 blocker 5.0, GALR2 ag 89.1*, GALR2 ag confirm 11.1* and BLA act counter 24.4*.
For CN(C)c1nc(-c2ccccc2)cc(C(F)(F)F)c1C#N the results were S1P2 antag -4.9, S1P2 ag -0.1, GALR2 blocker 2.8, GALR2 ag 9.6, GALR2 ag confirm 3.6 and BLA act counter 5.7.
For CSC1=NC2(CC(c3ccccc3)Oc3cc(O)ccc32)CC(C)(C)N1 (stereo unspecified) the results were S1P2 antag -15.3, S1P2 ag 0.9, GALR2 blocker -20.2, GALR2 ag 20.4*, GALR2 ag confirm 9.2* and BLA act counter 78.3*.
For O=C(CSc1nnnn1-c1cccc(Cl)c1)Nc1ccc2c(c1)CCC2 the results were GALR2 blocker -3.2, GALR2 ag 8.8*, GALR2 ag confirm 5.8 and BLA act counter 5.6.
For CS(=O)(=O)NCCCNc1ccc(Cl)cc1[N+](=O)[O-] the results were S1P2 antag 1.3, S1P2 ag -3.5, GALR2 blocker -2.3, GALR2 ag 58.0*, GALR2 ag confirm -0.6 and BLA act counter -1.4.
Cc1c(C(=O)Nc2ccc3c(c2)OCCO3)sc2nc(-c3ccccc3)cn12 was read as S1P2 antag 32.4, S1P2 ag -4.5, GALR2 blocker 8.5 and GALR2 ag 0.8.
`Cc1cc2c3c(c1)C(C)(c1ccccc1)CC(C)(C)N3C(=O)C21C(C#N)=C(N)OC2=C1C(=O)CC(C)(C)C2` (stereo unspecified) gave S1P2 antag -14.3, S1P2 ag 0.6, GALR2 blocker -26.0, GALR2 ag 18.2*, GALR2 ag confirm 7.6 and BLA act counter 15.2*.
Screening COc1cc(SC#N)ccc1N=Cc1c(C)[nH]n(-c2ccc(C)c(C)c2)c1=O returned GALR2 blocker 8.0, GALR2 ag 12.3*, GALR2 ag confirm 4.9 and BLA act counter 4.3.
Screening O=c1oc2ccccc2cc1-c1nc2c(s1)CCCC2 returned S1P2 antag -6.1, S1P2 ag 16.1*, GALR2 blocker 17.5 and GALR2 ag 17.2*.
Screening Nc1nc(Br)c2c(F)cccc2c1-c1ccc(Cl)cc1 returned S1P2 antag -8.1, S1P2 ag 38.4*, GALR2 blocker 7.1 and GALR2 ag 13.4*.
For NS(=O)(=O)c1ccc(CCNc2nc3c(-c4cccc(F)c4)nnn3c3ccccc23)cc1 the results were GALR2 blocker 18.0, GALR2 ag 11.1*, GALR2 ag confirm 2.8 and BLA act counter 2.1.
`Cn1c(=N)c(S(=O)(=O)c2ccc(F)cc2)cc2c(=O)n3ccccc3nc21` gave S1P2 antag -17.8, S1P2 ag 2.0, GALR2 blocker -11.3 and GALR2 ag 0.7.
`O=C(CSc1nc2c(c(=O)n1-c1ccc(Cl)cc1)SCC2)Nc1ccc2c(c1)OCCO2` gave GALR2 blocker -4.5 and GALR2 ag 0.0.
For COc1ccc(C(=O)C(CCCCC(CN(C)C)C(=O)c2ccc(OC)cc2)CN(C)C)cc1 (stereo unspecified) the results were S1P2 antag 10.9, S1P2 ag -0.9, GALR2 blocker 7.2 and GALR2 ag -2.7.
For COc1ccc(-n2nc3c(c2NC(=O)c2c(F)cccc2Cl)CS(=O)C3)cc1 (stereo unspecified) the results were S1P2 antag 15.9, S1P2 ag -9.4, GALR2 blocker 5.5 and GALR2 ag -2.2.
Screening COC(=O)c1c(C)[nH]c(C(=O)CSc2nnnn2-c2ccccc2)c1C returned S1P2 antag 1.5, S1P2 ag -5.6, GALR2 blocker -4.5, GALR2 ag 99.3*, GALR2 ag confirm -0.2 and BLA act counter -1.6.
For O=S(=O)(Nc1cccc2ccccc12)N1CCCC1 the results were S1P2 antag -6.5, S1P2 ag -6.8, GALR2 blocker -2.1 and GALR2 ag -1.5.
Screening COc1ccc(Nc2sc(C(=O)c3ccc(Cl)cc3)c(N)c2C(=O)Nc2ccccc2OC)cc1 returned S1P2 antag -13.1, S1P2 ag -2.0, GALR2 blocker -6.9, GALR2 ag 14.1*, GALR2 ag confirm -1.6 and BLA act counter -2.4.
`CCCN1C(=O)/C(=C2\SC(N3CCCCC3)=NC2=O)c2ccccc21` gave S1P2 antag -25.8, S1P2 ag -4.9, GALR2 blocker 2.2, GALR2 ag 59.1*, GALR2 ag confirm 1.2 and BLA act counter 0.0.
`O=C(OCc1cnc(Cl)s1)c1ccccc1Cl` gave S1P2 antag 14.7, S1P2 ag -2.5, GALR2 blocker 0.0 and GALR2 ag -1.5.
Screening COc1ccc(NC(=O)CSc2nc(N)c(C#N)cc2C#N)cc1 returned S1P2 antag -0.8, S1P2 ag -0.9, GALR2 blocker -4.4 and GALR2 ag 0.1.
Screening Cn1nccc1C(=O)Nn1cnnc1 returned S1P2 antag 7.4, S1P2 ag -5.6, GALR2 blocker -6.0, GALR2 ag 20.2*, GALR2 ag confirm -0.2 and BLA act counter -0.2.
COc1ccc(C(=O)COc2nc(C)cc(C)c2C#N)cc1 was read as S1P2 antag -7.0, S1P2 ag -3.3, GALR2 blocker -2.8 and GALR2 ag -2.4.
Screening O=C(Cn1c(COc2ccccc2)nc2ccccc21)Nc1cc(Cl)cc(Cl)c1 returned GALR2 blocker -6.4 and GALR2 ag 1.9.
`Nc1c(C(=O)NCc2ccccc2)c2nc3ccccc3nc2n1CCCN1CCOCC1` gave GALR2 blocker -16.4, GALR2 ag 16.2*, GALR2 ag confirm 10.6* and BLA act counter 22.6*.
COC(=O)NC(=S)N1CCOCC1 was read as GALR2 blocker 3.3 and GALR2 ag 0.5.
For COc1ccc(Cn2c(SCc3ccccc3C)nc3cc(OC)c(OC)cc3c2=N)cc1 the results were S1P2 antag 6.0, S1P2 ag -5.8, GALR2 blocker -8.5, GALR2 ag 9.1*, GALR2 ag confirm 8.8* and BLA act counter 6.4.
`O=c1[nH]c(/C(=N\O)c2ccccc2)no1` gave GALR2 blocker 14.3 and GALR2 ag -1.5.
